Results on 74 compounds are retold here after PubChem BioAssay AID781 (Emory University Molecular Libraries Screening Center, 2007).

Screen size: about 220,000 compounds; about 1,600 (0.73%) were called active. The full list was thinned out, with actives kept by preference. Values without a mark were called inactive.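 Rule for the calls: active = inhibition above about 70% (limit read from the data); inactive = the rest.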

This assay deals with 14-3-3 protein zeta/delta (Bos taurus) (UniProt P63103). Description: disruptors of 14-3-3 zeta phospho-Bad complex – biochemical, TR-FRET, bovine 14-3-3 zeta, primary screen (AID 781).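 Note: 0% = full 14-3-3 plus peptide FRET controls and 100% = background without 14-3-3.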 The following applies: TR-FRET 14-3-3zeta/Dy647-pBad peptide displacement, 1 h; at 21.7 µM; active compounds read high. In general terms: In TR-FRET formats the signal depends on donor and acceptor labels being close together.
Chain of 14-3-3 protein zeta/delta (Bos taurus) (P63103 whole entry, looked up): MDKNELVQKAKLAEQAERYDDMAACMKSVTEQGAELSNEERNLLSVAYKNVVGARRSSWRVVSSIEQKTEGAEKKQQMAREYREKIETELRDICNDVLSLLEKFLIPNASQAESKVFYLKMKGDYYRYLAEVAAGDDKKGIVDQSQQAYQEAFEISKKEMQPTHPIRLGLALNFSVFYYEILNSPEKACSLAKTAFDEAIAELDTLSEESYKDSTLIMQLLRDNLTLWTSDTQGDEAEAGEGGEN
One may read the inhibition as the drop in the measured response relative to a control, in per cent. Consider `Cc1cccc(C(=O)Nc2ccc3c(c2)C(=O)N(CC(C)C)C3=O)c1`, for which the inhibition was -3.81%.

For `Cc1ccc(N2C(=O)CC(N3CCSCC3)C2=O)c(C)c1` (centres undefined), the inhibition is 0.9%.

As to `COc1ccc(C(c2nnnn2Cc2cccs2)N2CCN(c3ccccc3)CC2)cc1OC` (centres undefined), the inhibition is -7.19%.

In the case of `CS(=O)(=O)N(Cc1ccccc1)c1ccc(C(=O)NN=C2CCCCCC2)cc1`, the inhibition is -15.2%.

Take `O=C(Oc1cccnc1)c1cc2ccccc2oc1=O`: the inhibition was 17.9%.

As for `COc1cc(/C=N\NC(=O)c2nonc2N)c(OC)cc1Br`, the inhibition is 71.1% [fluorescence artefact?] (active).

For the compound `NC(N)=N/N=C/c1ccc(Cl)c([N+](=O)[O-])c1`, the inhibition is 22.1%.

Turning to `Cc1nn(CC#N)c(=O)n1N(C)c1ncc(C(F)(F)F)cc1Cl`, the inhibition was -20.5%.

For the compound `Cc1onc(-c2ccccc2)c1C(=O)N=C(N)c1ccc(Cl)cc1`, the inhibition is -6.58%.

For the compound `Cc1cc([N+](=O)[O-])nn1CCCC(=O)Nc1cccnc1Cl`, the inhibition is -8.44%.

For the compound `CC(C)OCCCNc1ncnc2c1[nH]c1ccc(F)cc12`, the inhibition is -11%.

Take `COCCCNC(=S)NCCNc1nc2cc(C)c(C)cc2cc1C#N`: the inhibition was -7.08%.

For `Cc1ccc(S(=O)(=O)N(C)C)cc1NC(=O)c1n[nH]c(=O)c2ccccc12`, the inhibition was 1.22%.

As to `COc1cccc(NC(=O)c2ccc3c(SCC(=O)O)c4c(nc3c2)CCCC4)c1`, the inhibition is -11.6%.

For `O=c1c(-c2ccccc2)coc2c(CN3CCOCC3)c(O)ccc12`, the inhibition is 81.7% (active).

Regarding `Cc1cccc(NC(=S)NCCc2ccc(F)cc2)c1C`, the inhibition is 1.39%.

As to `CCOC(=O)N1CCN(C(=O)Cn2cnc3ccccc3c2=O)CC1`, the inhibition was -7.01%.

In the case of `COc1cc(CN2CC(C)CC(C)C2)cc([N+](=O)[O-])c1O` (centres undefined), the inhibition was -15.1%.

`Nc1nnc(SCCN2C(=O)c3ccccc3S2(=O)=O)s1`: the inhibition was 5.12%.

As to `CCCCN(C)C(=O)c1ccc2c(c1)N(CC)C(=O)c1ccccc1S2(=O)=O`, the inhibition was 75.6% (active).

With `Cc1ccc(CN2CCN(Cc3ccc(OCCO)cc3)CC2CCO)o1` (centres undefined), the inhibition is -4.12%.

Consider `COC(=O)COc1ccc(C2NC(=O)NC(C)=C2C(=O)NCc2ccccc2)cc1OC` (centres undefined), for which the inhibition was -4.82%.

Regarding `CN(C)CCN=c1cc(-c2ccccc2)oc2ccc(Cl)cc12`, the inhibition was -12%.

For `CCOCN(C(=O)Cn1c(C(C)O)nc2ccccc21)c1c(C)cccc1CC` (centres undefined), the inhibition was -12.3%.

Take `CCCCCCNS(=O)(=O)c1ccccc1Br`: the inhibition is -7.16%.

With `CC(C)Nc1nnc(SCC(=O)/C=C2\N(C)c3ccccc3C2(C)C)s1`, the inhibition is 0.42%.

As for `O=C(CN1C(=O)NC2(CCCCCC2)C1=O)NC1CC1`, the inhibition is 8.5%.

As for `CCOc1ccc(S(=O)(=O)NCC2CCCO2)cc1` (centres undefined), the inhibition is 90.7% (active).

For the compound `Cc1ccc(C(=O)OC(C)CN2CCOCC2)cc1` (centres undefined), the inhibition was -4.58%.

For `Cc1ccc(OCC(=O)Nc2ccc(-c3nc4ncccc4o3)cc2)cc1`, the inhibition is 78.8% (active).

With `Cc1ccc(OCC(=O)NC(C)c2ccccc2)c([N+](=O)[O-])n1` (centres undefined), the inhibition is 7.44%.

Turning to `CS(=O)(=O)c1ccc2nc(NC(=O)CN3CCCCCC3)sc2c1`, the inhibition was 66.8%.

Consider `c1ccc(-c2ccccc2OCCN2CCCCC2)cc1`, for which the inhibition is 40.5%.

As for `COc1cc(C(=O)N(Cc2ccc(N(C)C)cc2)C2CCS(=O)(=O)C2)cc(OC)c1OC` (centres undefined), the inhibition was 94.9% (active).

Regarding `CCc1cc2c(NC3CCCC3)ncnc2s1`, the inhibition is 12.9%.

As to `O=[N+]([O-])c1ccc(N=Cc2c(O)ccc3ccccc23)cc1`, the inhibition was 2.73%.

With `Cc1nc2ccccc2nc1N/N=C/c1ccc(O)cc1O`, the inhibition was -9.43%.

`COc1ccc(-n2c(SCC(=O)Nc3sc4c(c3C#N)CCCC4)nnc2-c2ccc(O)cc2)cc1`: the inhibition is 87.9% (active).

Take `CC1CCN(C(=S)NC2CC3CCC2C3)CC1` (centres undefined): the inhibition was -3%.

Take `COc1cccc(OC)c1OCCN1CCN(C(=O)c2ccco2)CC1`: the inhibition is 24.8%.

For `CNC(=S)NNC(=O)c1ccc(N(C)C)cc1`, the inhibition is -0.72%.

With `COc1ccccc1NC(=O)CSc1nc2sc(C)c(C)c2c(=O)n1Cc1ccco1`, the inhibition was -6.57%.

Consider `Cc1c(C)c(C)c2[nH]c(=S)[nH]c2c1C`, for which the inhibition is -0.36%.

For the compound `Cc1ccc(OCC(=O)Nc2ccccc2Sc2ccc(Cl)cc2)c([N+](=O)[O-])n1`, the inhibition was 71.7% [fluorescence artefact?] (active).

For the compound `Cc1cc(NC(=O)c2cnn3cccnc23)n(-c2ccccc2)n1`, the inhibition is 7.08%.

In the case of `CCC(=O)c1ccc(OCC(=O)Nc2ccc3nc(C)sc3c2)cc1`, the inhibition was 4.78%.

Consider `O=C(Nc1ccccc1)N1CCN(Cc2ccccc2)CC1`, for which the inhibition is 77.4% (active).

On to `Cc1nn(C)cc1N1C(=O)c2cccc3c(N)ccc(c23)C1=O`, for which the inhibition is -2.5%.

Regarding `COc1ccc(OCc2ccc(-c3nc4ccccc4c(=O)n3N)o2)cc1`, the inhibition is -11.1%.

With `COc1ccccc1CNC(=O)C1CCN(c2nc3ccccc3o2)CC1`, the inhibition is -3.16%.

Regarding `Cc1nc(SCC(=O)Nc2cc(C)on2)c2c(C)c(C)sc2n1`, the inhibition is 85.3% (active).

In the case of `O=C(COC(=O)Cn1cnc2ccccc2c1=O)NCC12CC3CC(CC(C3)C1)C2`, the inhibition is 1.53%.

With `CC(CN1CCOCC1)c1ccccc1` (centres undefined), the inhibition is 71.2% (active).

Turning to `CN1CCN(C(CNS(=O)(=O)c2cccs2)c2cccnc2)CC1` (centres undefined), the inhibition is -2.11%.

Consider `C/C(N)=C(/C#N)C(=O)COC(=O)c1cc(-c2ccccc2)nc2ccc(Br)cc12`, for which the inhibition is -9.11%.

`NC1=NC(=O)S/C1=C\c1ccc(O)cc1`: the inhibition was -5.85%.

As for `CCOc1ccc(N=C2NC(=O)S/C2=C\c2ccc(O)cc2)cc1`, the inhibition was 70.4% [fluorescence artefact?] (active).

For `OC(c1ccccc1)C(CN1CCOCC1)c1ccccc1` (centres undefined), the inhibition was 6.57%.

As to `CC(=O)c1ccc(NC(=O)c2ccc3c(Cl)c4c(nc3c2)CCCC4)cc1`, the inhibition is 73.9% (active).

Regarding `CN(CC(O)COc1ccc(S(=O)(=O)N2CCOCC2)cc1Cl)C1CCCCC1` (centres undefined), the inhibition was -11.1%.

Consider `Cc1ccc2cc(C#N)c(NCCNC(=S)NCCCN3CCOCC3)nc2c1`, for which the inhibition was -9.87%.

As for `Cc1csc(NC(=O)C2CCCN2C(=O)OCC(C)C)n1` (centres undefined), the inhibition is -4.68%.

Consider `O=C(Nc1ccccc1)N1CCN(C(=O)Nc2ccccc2)CC1`, for which the inhibition was -1.69%.

On to `S=c1[nH]nc(-c2cc(-c3ccccc3)n[nH]2)n1/N=C/c1c2ccccc2cc2ccccc12`, for which the inhibition was 77.8% (active).

Turning to `O=C1COc2ccc(C(=O)COC(=O)C3CC(O)CN3S(=O)(=O)c3ccc(Cl)cc3)cc2N1` (centres undefined), the inhibition is 0.1%.

Regarding `CN(C)C(=O)c1coc2nc3ccccc3nc12`, the inhibition is 1.09%.

Turning to `Cc1nc2nc(SCC(=O)c3ccccc3)[nH]c2cc1Br`, the inhibition is -3%.

For `O=C(Nc1ccc(Cl)cn1)c1ccc2c(c1)OCCO2`, the inhibition was 7.42%.

As to `CN(C)S(=O)(=O)c1cccc(-c2nn(-c3ccccc3)cc2/C=C2\SC(=S)N(CC(=O)O)C2=O)c1`, the inhibition was 12%.

Turning to `O=C(N/N=C/c1ccccn1)c1cccnc1`, the inhibition was -10.3%.

For the compound `O=C(CN1CCCCC1)Nc1ccccc1Cl`, the inhibition is -5.94%.

In the case of `CCOc1ccc(C(=O)N(Cc2ccc(N(C)C)cc2)C2CCS(=O)(=O)C2)cc1` (centres undefined), the inhibition is -6.02%.

`Cn1c(COc2ccc(Cl)cc2)nc2ccccc2c1=O`: the inhibition is 89.6% (active).

For the compound `Cc1nnc(SCCCCSc2nnc(C)c(=O)[nH]2)[nH]c1=O`, the inhibition was -6.9%.
